# Screening data as filed in PubChem BioAssay.
# RecA splice inh: Mtb RecA intein splicing inhibition; P9WHJ3; cell-free RecA intein splicing, fluorescence; inhibition, % (concentration not given with the values); actives 0.75% (n = 290,000); in the data active = inhibition above about 30%; inconclusive = no clear call, values can overlap the other calls;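 note: 0% = vehicle wells and 100% = reference inhibitor control wells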
# Y pestis TopoI: Y. pestis Topo-I inhibition via cleavage products | Y. pestis Topo-I cleavage product accumulation, plate reader | activity, % at 10 µM | actives 0.064% (n = 360,000) | AID 504884; in the data active = activity above about 50%, passing the limit was not always enough; inconclusive = no clear call, values can overlap the other calls
# Mtb BioA inh: BioA (M. tuberculosis) enzyme inhibition; actives 0.096% (n = 360,000); inhibition, % at 9.99 µM; purified M. tuberculosis BioA enzyme, plate reader; in the data active = inhibition above about 40%; inconclusive = no clear call, values can overlap the other calls
# BJeLR lethal: BJeLR cell viability loss. BJeLR (HRASV12) viability, CellTiter-Glo ATP luminescence, 48 h. inhibition, % (test concentration not listed). actives 0.17% (n = 300,000); in the data active = inhibition above about 50%; inconclusive = no clear call, values can overlap the other calls
# Mtb bLac sens: beta-lactam sensitization of Mtb H37Rv; M. tuberculosis H37Rv growth with meropenem, percent inhibition; inhibition, % at 25 µM; actives 0.27% (n = 330,000); AID 434955; call rule not given here;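 note: growth measured after seven days incubation then overnight dye step; 0% = bacteria only wells and 100% = bacteria with antibiotic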
# CCHF vOTU inh-1: blocks the CCHF virus ovarian tumor domain protease | actives 0.55% (n = 370,000) | CCHFV vOTU protease, Pep-AMC fluorescence | inhibition, % at 11.5 µM; note: 0% = vehicle wells with enzyme and 100% = no enzyme wells
# CCHF vOTU inh-2: confirmation of CCHF virus vOTU protease inhibitors; shares compounds with CCHF vOTU inh-1; Recombinant CCHFV vOTU, Pep-AMC fluorescence; inhibition, % at 11.5 µM; actives 17% (n = 1,900); AID 686976
# Starred values were filed as active, the others as inactive; ? = inconclusive; · = no result given; ! = not active in a repeat. The list is not random: actives were taken first. Their share in the collection is about 1.1%. Cut-off read from the data, not from the text of the source, unless noted: active = inhibition above about 30%; inactive = the rest.
SMILES,RecA splice inh,Y pestis TopoI,Mtb BioA inh,BJeLR lethal,Mtb bLac sens,CCHF vOTU inh-1,CCHF vOTU inh-2
CCCn1nc(NS(=O)(=O)c2cccc3nonc23)c2cc3cc(C)ccc3nc21,1,-5,-3,0,6,14,·
Cc1cccc(NC(=O)CN2C(=O)S/C(=C\c3ccc(O)c([N+](=O)[O-])c3)C2=O)c1,0,-8,·,3,5,31*,2
C/C=C/c1cnc2c(c1)C(=O)N([C@@H](C)CO)C[C@H](C)[C@@H](CN(C)Cc1cncnc1)O2,·,·,-5,·,·,·,·
CCN(Cc1cc(=O)n2ccsc2n1)c1cccc2ccccc12,1,23,·,0,-4,54*,-4
Cc1noc(C)c1NC(=O)Nc1ccc2c(c1)C(=O)N([C@@H](C)CO)C[C@H](C)[C@H](CN(C)CC1CCCCC1)OCCCC[C@H](C)O2,·,·,0,·,·,·,·
COc1ccccc1CC(=O)Nc1ccc(S(=O)(=O)N2CCN(C)CC2)cc1,2,-1,0,-8,-8,40*,-15
CCCC#Cc1cnc2c(c1)C(=O)N([C@@H](C)CO)C[C@@H](C)[C@@H](CN(C)C(=O)C1CCC1)O2,·,·,3,·,·,·,·
CCS(=O)(=O)c1ccc2oc(Nc3ccc(C(C)(C)C)cc3)nc2c1,2,-3,0,-5,4,30*,-9
O=C(NC1(O)C(=O)c2ccccc2C1=O)c1ccc(C(F)(F)F)cc1,7,-2,-3,-10,4,81*,35*
CNC[C@@H]1Oc2cc(-c3ccncc3)ccc2S(=O)(=O)N([C@H](C)CO)C[C@H]1C,·,·,0,·,·,·,·
Cc1nnc(N/N=C/c2ccc(-c3ccc(Br)cc3)o2)n1N,0,0,·,-5,100,77*,-2
C[C@@H]1CCCCO[C@H](CN(C)S(=O)(=O)c2ccc(Cl)cc2)[C@H](C)CN([C@@H](C)CO)C(=O)c2cc(NC(=O)CCC(F)(F)F)ccc2O1,·,·,-1,·,·,·,·
COC(=O)[C@]1(Cc2ccccc2)N[C@H](CN(C)C(=O)Nc2ccccc2)[C@@H]2C(=O)N(Cc3ccccc3)C(=O)[C@@H]21,·,11,0,·,2,37*,-25
Cc1ccc(S(=O)(=O)N(C)C[C@@H]2Oc3c(NC(=O)NC4CCCCC4)cccc3C(=O)N([C@H](C)CO)C[C@H]2C)cc1,·,·,1,·,·,·,·
CCCCCCCCCCCCCCCC[N+](C)(C)Cc1ccc(F)cc1,·,-17,·,·,·,56*,57*
O=C(NCC[C@@H]1CC[C@@H](NS(=O)(=O)c2cccc(F)c2)[C@H](CO)O1)C1CCCC1,·,·,-1,·,·,·,·
COc1ccccc1/C=C/C=N/NC(=O)c1cnccn1,0,0,·,8,2,30*,-3
CC1=C(/C=C/C(C)=C/C=C/C(C)=C/C(=O)Nc2ccc(O)cc2)C(C)(C)CCC1,·,-7,-2,·,100,34*!,6
O=C(NCCc1ccccc1)c1cccc2c1C(=O)c1ccc(N3CCOCC3)cc1S2(=O)=O,·,10,0,·,4,6,·
CC(C)(C)OC(=O)N(CCc1ccccc1)Cc1cccc(OCc2cccc(NC(=O)C3CCC3)c2)c1,·,39,-1,·,·,13,·
CCCN(C(=O)Cc1nc(N)n[nH]1)C1(C(=O)Nc2c(C)cccc2C)CCCCC1,-2,0,-3,7,1,39*,-24
COC(=O)[C@]12C[C@H](CC(=O)NCc3ccc(OC)c(OC)c3)C(=O)N(CCC3=CCCCC3)C1=C[C@H](C(C)C)O[C@@H]2C1CC1,·,·,·,·,·,18,·
O=S(=O)(O)c1cc(Cl)cc(N=Nc2ccc(O)cc2O)c1O,·,-18,·,·,·,31*,8
CCCCCCCCN1C(=O)[C@@H](CC(=O)NCc2ccc(C)o2)C[C@@]2(C(=O)OC)C1=C[C@H](COCc1ccccc1)O[C@@H]2C,·,·,·,·,·,13,·
CS(=O)(=O)Nc1ccc2c(c1)[C@@H]1C[C@H](CC(=O)NCc3cc(F)ccc3F)O[C@H](CO)[C@@H]1O2,·,·,6,·,·,·,·
SMILES,RecA splice inh,Y pestis TopoI,Mtb BioA inh,BJeLR lethal,Mtb bLac sens,CCHF vOTU inh-1,CCHF vOTU inh-2
C=CCc1cccc(/C=N/c2ncccc2O)c1O,0,-4,·,2,4,59*,16
O=C1c2ccccc2C(=O)c2c(/C=C/N3CCCCC3)ccnc21,·,-13,·,·,·,30*,52*
C[C@H](CO)N1C[C@H](C)[C@H](CN(C)C(=O)Nc2ccccc2)Oc2c(NS(C)(=O)=O)cccc2C1=O,·,·,3,·,·,·,·
COc1cccc(NC(=O)N(C)C[C@@H]2Oc3cc(C#Cc4ccc(F)cc4)ccc3S(=O)(=O)N([C@H](C)CO)C[C@@H]2C)c1,·,·,-8,·,·,·,·
CCCCCCCCC(=O)NC(NC(=S)N1CCOCC1)C(Cl)(Cl)Cl (stereo unspecified),-2,-1,1,2,1,36*,-6
CC(C)NC1=C(Cl)C(=O)c2ccccc2C1=O,16,-13,0,3,-3,59*,60*
Cc1cc(SCC(=O)NC2CC2)nc2ccccc12,·,7,0,·,3,40*,-1
CCOC(=O)c1c(C)oc2c1c(C=NCC1CCCO1)c(O)c1ccccc12 (stereo unspecified),21,13,-1,-1,·,35*,53*
CN(C)CC(=O)N[C@@H]1CC[C@H](CCNC(=O)C2CCCCC2)O[C@@H]1CO,·,·,-2,·,·,·,·
Cc1ccc(S(=O)(=O)NC(=O)Cn2nnc(-c3ccccc3)c2COc2ccc3ccccc3c2)cc1,·,21,3,·,·,34*,2
CCCc1ccc(-c2cc(NC(=O)Cc3c(C)[nH]c4ccccc34)ccc2N(C)c2cccnc2)cc1,·,·,·,·,·,39*,-3
COc1ccccc1N(CC(=O)NCCSc1ccccc1)S(C)(=O)=O,0,4,1,1,1,-8,·
Nc1cccc2cnccc12,·,3,1,·,9,48*,-16
O=C(OCc1nnc(-c2ccccc2)o1)c1ccc([N+](=O)[O-])s1,·,-1,-1,·,77,77*,86*
C[C@H]1CN([C@@H](C)CO)C(=O)c2cc(-c3ccccc3)cnc2O[C@@H]1CN(C)Cc1ccc(C(=O)O)cc1,·,·,0,·,·,·,·
CN(C(=O)CSc1nccc(=O)[nH]1)C1CCCCC1,·,4,-1,·,-2,38*,-14
Cc1cc(C)c(Nc2cc(S(=O)(=O)O)c(N)c3c2C(=O)c2ccccc2C3=O)c(C)c1,·,-12,·,·,18,47*,4
C[C@H](NC(=O)C[C@@H]1CC[C@H]2[C@@H](COC[C@@H](O)CN2Cc2cc(F)ccc2F)O1)c1ccccc1,·,·,-1,·,·,·,·
